From the supplement of paper PMC10646978
± gives the standard deviation.

Assays:
Conditions in all cases: modulator concentration 10 µM
[1] = tested on: RAW-Dual (murine macrophage reporter line); assay: NF-kB reporter (SEAP) activity fold change vs agonist alone; higher = enhanced NF-kB activity
Procedure, shortened: (§1)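 RAW-Dual murine macrophage reporter cells were plated at 50 000 per well in 384-well plates, pin-transferred compound to 10 μM final, and pre-incubated for 1 hour at 37 °C before a PRR agonist was added and the cells incubated overnight. NF-κB activity was read from supernatant SEAP with QUANTI-Blue at 620 nm absorbance, and IRF activity from Lucia luciferase with QUANTI-Luc by luminescence. Each signal was expressed as fold change by dividing by the mean agonist-only control on the same plate. Two replicate plates were averaged, with errors obtained by propagation.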

[2] = tested on: RAW-Dual (murine macrophage reporter line); assay: IRF reporter (Lucia luciferase) activity fold change vs agonist alone; higher = enhanced IRF activity
Procedure, shortened: as §1

[3] = tested on: RAW-Dual (murine macrophage reporter line); assay: viability score (confluency relative to resting cells, overnight) (fraction); higher = more viable, active = viable (0.7 or more)
Procedure, shortened: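 A compound met the cutoff when both of two confluency masks exceeded 70% of resting cells. Those masks were made with IncuCyte software from IncuCyte images of RAW-Dual macrophages treated overnight at 10 μM final. This is the basis of the viability score, which is confluency relative to resting cells.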

[4] = agonist: CpG ODN 1826 0.5 ug/mL

Structure (SMILES) | NF-kB reporter [1, 4] | NF-kB reporter ([1]; agonist: LPS 0.1 ug/mL) | NF-kB reporter ([1]; agonist: MPLA […]) | IRF reporter ([2]; agonist: 3'3'-cGAMP 10 ug/mL) | IRF reporter ([2]; agonist: LPS 0.1 ug/mL) | IRF reporter ([2]; agonist: MPLA […]) | viability score [3]
Cc1ccc(C(=O)NC(=Cc2ccccc2)C(=O)NCCCn2ccnc2)cc1 | 0.949 ± 0.077 | 1.03 ± 0.069 | 0.907 ± 0.083 | 1.01 ± 0.045 | 1.45 ± 0.25 | 1.12 ± 0.074 | 1.01 (active)
NCCCCC(NC(CCc1ccccc1)C(=O)O)C(=O)N1CCCC1C(=O)O (configuration not stated) | 1.33 ± 0.32 | 0.955 ± 0.083 | 1.03 ± 0.088 | 0.947 ± 0.032 | 1.09 ± 0.13 | 1.02 ± 0.13 | 0.998 (active)
O=C(NCCN1CCOCC1)c1ccccc1Br | 0.967 ± 0.081 | 1.13 ± 0.089 | 0.952 ± 0.035 | 1.02 ± 0.15 | 1.13 ± 0.12 | 0.897 ± 0.18 | 0.997 (active)
Cl.O=C1c2cccc3c2[C@H](CCC3)CN1[C@@H]1CN2CCC1CC2 | 1.03 ± 0.17 | 0.655 ± 0.053 | 0.823 ± 0.11 | 0.582 ± 0.022 | 0.918 ± 0.17 | 0.987 ± 0.12 | 0.974 (active)
Cc1cc(O)c(C(C)C)cc1NC(=O)c1cc(C(C)(C)C)oc1C | 1.22 ± 0.12 | 0.884 ± 0.083 | 1.76 ± 0.13 | 0.562 ± 0.025 | 0.998 ± 0.048 | 2.71 ± 0.29 | 0.797 (active)
CCN(CC)CCOC(=O)C(c1ccccc1)c1ccccc1.Cl | 0.913 ± 0.08 | 0.887 ± 0.067 | 0.965 ± 0.084 | 1.58 ± 0.074 | 1.29 ± 0.12 | 1.49 ± 0.12 | 0.941 (active)
O=C(Oc1ccc(O)c(CO)c1)c1ccccc1 | 1.15 ± 0.12 | 1.08 ± 0.071 | 1.06 ± 0.086 | 0.637 ± 0.1 | 0.888 ± 0.098 | 0.769 ± 0.16 | 1 (active)
COc1ccc2cc(Br)ccc2c1CC(=O)O | 0.759 ± 0.06 | 0.954 ± 0.045 | 1.01 ± 0.087 | 0.918 ± 0.043 | 1.29 ± 0.076 | 1.33 ± 0.19 | 1.02 (active)
Cc1ccc(Sc2c(C)nn(-c3ccccc3)c2OC(=O)C(C)(C)C)cc1 | 0.74 ± 0.07 | 0.87 ± 0.075 | 0.928 ± 0.12 | 0.557 ± 0.031 | 1.08 ± 0.1 | 1.03 ± 0.19 | 0.963 (active)
O=C(O)c1ccccc1N(Cc1ccccc1)S(=O)(=O)c1ccccc1 | 1.14 ± 0.13 | 1 ± 0.15 | 1.08 ± 0.061 | 0.965 ± 0.1 | 1.06 ± 0.072 | 0.938 ± 0.14 | 0.984 (active)
COCCCNC(=O)C1CCCN(c2ccc(Sc3ccc(Br)cc3)nn2)C1 (configuration not stated) | 0.99 ± 0.1 | 1.1 ± 0.095 | 1.15 ± 0.11 | 0.84 ± 0.03 | 0.966 ± 0.076 | 0.779 ± 0.2 | 0.993 (active)
CCOC(=O)CC(C)(O)P(=O)(OCC)OCC (configuration not stated) | 1.01 ± 0.066 | 1.08 ± 0.068 | 0.955 ± 0.069 | 1.04 ± 0.035 | 1.44 ± 0.2 | 1.18 ± 0.12 | 1 (active)
CCC(C)(Oc1ccc(C2(c3ccc(OC(C)(CC)C(=O)O)cc3)CCCCC2)cc1)C(=O)O (configuration not stated) | 1.14 ± 0.26 | 1.09 ± 0.39 | 0.919 ± 0.063 | 0.946 ± 0.037 | 1.29 ± 0.44 | 1.24 ± 0.093 | 0.986 (active)
Cn1nccc1-c1ccc(CNC(=O)c2cc(Br)cs2)cn1 | 1.02 ± 0.082 | 0.974 ± 0.078 | 1.16 ± 0.12 | 1.03 ± 0.032 | 1.35 ± 0.17 | 1.53 ± 0.23 | 1 (active)
O=C(NCCc1nc(C2CC2)cc(C(F)(F)F)n1)c1c(F)cccc1Cl | 1.01 ± 0.079 | 1.11 ± 0.087 | 0.943 ± 0.11 | 1.01 ± 0.053 | 1.13 ± 0.086 | 1.07 ± 0.12 | 1 (active)
Cc1cccc(C(=O)NC(Nc2ccccc2C(F)(F)F)C(Cl)(Cl)Cl)c1 (configuration not stated) | 0.896 ± 0.079 | 1.05 ± 0.077 | 1.22 ± 0.23 | 0.948 ± 0.05 | 1.22 ± 0.2 | 1.26 ± 0.4 | 1.01 (active)
Cc1ccc(S(=O)(=O)Nc2c3ccccc3c(O)c3c4c(oc23)CC(C)(C)CC4=O)cc1 | 0.938 ± 0.075 | 1.04 ± 0.067 | 0.935 ± 0.058 | 0.842 ± 0.05 | 1.29 ± 0.14 | 1.02 ± 0.16 | 1.01 (active)
CC(=O)NC(NC(C)=O)c1cccc([N+](=O)[O-])c1 | 1.15 ± 0.12 | 1 ± 0.13 | 0.998 ± 0.039 | 0.968 ± 0.043 | 0.99 ± 0.085 | 1.05 ± 0.12 | 0.995 (active)
C=Cc1c(C)c2cc3nc(cc4[nH]c(cc5nc(cc1[nH]2)C(C)=C5CCC(=O)O)c(CCC(=O)OC)c4C)[C@@]1(C)C3=CC=C(C(=O)OC)[C@H]1C(=O)OC | 0.419 ± 0.077 | 0.077 ± 0.012 | 0.123 ± 0.0057 | 0.0175 ± 0.0038 | 0.0424 ± 0.018 | 0.0518 ± 0.015 | 0.344 (inactive)
O=C(CSc1ccc2ccccc2n1)NC1=NCCS1 | 0.89 ± 0.051 | 0.986 ± 0.062 | 0.972 ± 0.06 | 0.968 ± 0.033 | 1.2 ± 0.077 | 0.958 ± 0.23 | 1.01 (active)
O=c1n(CCCN2CCN(c3cccc(Cl)c3)CC2)nc2ccccn12 [Prestw-292] | 0.813 ± 0.062 | 0.912 ± 0.067 | 0.899 ± 0.089 | 0.932 ± 0.041 | 1.19 ± 0.14 | 1.19 ± 0.24 | 1.06 (active)
CCCCc1c(C)nc(NN=C(C)c2cccc([N+](=O)[O-])c2)nc1O | 0.954 ± 0.081 | 0.941 ± 0.092 | 1.11 ± 0.1 | 0.912 ± 0.032 | 1.12 ± 0.15 | 1.18 ± 0.19 | 1.01 (active)
Br.O=S(=O)(c1ccc(-c2csc(Nc3ccc(Br)cc3)n2)cc1)N1CCCC1 | 0.814 ± 0.063 | 1.08 ± 0.099 | 0.858 ± 0.065 | 1.03 ± 0.034 | 1.37 ± 0.1 | 1.2 ± 0.16 | 1.01 (active)
Cc1ncc(CC(=O)N2CCC(c3ccccc3Cl)S(=O)(=O)CC2)s1 (configuration not stated) | 0.884 ± 0.07 | 0.974 ± 0.12 | 0.972 ± 0.032 | 1.11 ± 0.092 | 0.981 ± 0.076 | 0.944 ± 0.24 | 1 (active)
CCCOc1cccc(C(=O)Nc2scc(-c3ccccc3Cl)c2C(=O)OC)c1 | 0.817 ± 0.1 | 0.827 ± 0.039 | 1.05 ± 0.092 | 1.03 ± 0.059 | 1.54 ± 0.09 | 1.69 ± 0.2 | 1 (active)
CCOC(=O)c1c(N)sc(C(=O)N2CCCC(C(N)=O)C2)c1C (configuration not stated) | 0.442 ± 0.15 | 0.873 ± 0.095 | 0.356 ± 0.17 | 0.982 ± 0.039 | 2.11 ± 0.89 | 1.79 ± 0.39 | 0.932 (active)
